Test results reported in PubChem BioAssay AID743314 (Broad Institute, 2014).
Measured potencies and affinities stand elsewhere. Inconclusive results are not listed.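 How the source made its calls: active means fitted half-maximal concentration no higher than twice the top tested dose, in every repeat run; inconclusive means repeat runs disagree, poor fit, or flat partial inhibition; inactive means the rest.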

target: Endoplasmic reticulum aminopeptidase 1 (Homo sapiens) (UniProt Q9NZ08); test: inhibition of human ERAP1 enzyme activity – biochemical, cherry-pick, set 2, plate reader, dose response (AID 743314); details: Recombinant ERAP1, Leu-AMC fluorescence, 60 min; series mostly up to 11 µM; activity change, negative = inhibition: at the top concentration;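 further: 0% = neutral control wells and -100% = L-leucinethiol positive control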
Sequence (Q9NZ08 whole entry, looked up): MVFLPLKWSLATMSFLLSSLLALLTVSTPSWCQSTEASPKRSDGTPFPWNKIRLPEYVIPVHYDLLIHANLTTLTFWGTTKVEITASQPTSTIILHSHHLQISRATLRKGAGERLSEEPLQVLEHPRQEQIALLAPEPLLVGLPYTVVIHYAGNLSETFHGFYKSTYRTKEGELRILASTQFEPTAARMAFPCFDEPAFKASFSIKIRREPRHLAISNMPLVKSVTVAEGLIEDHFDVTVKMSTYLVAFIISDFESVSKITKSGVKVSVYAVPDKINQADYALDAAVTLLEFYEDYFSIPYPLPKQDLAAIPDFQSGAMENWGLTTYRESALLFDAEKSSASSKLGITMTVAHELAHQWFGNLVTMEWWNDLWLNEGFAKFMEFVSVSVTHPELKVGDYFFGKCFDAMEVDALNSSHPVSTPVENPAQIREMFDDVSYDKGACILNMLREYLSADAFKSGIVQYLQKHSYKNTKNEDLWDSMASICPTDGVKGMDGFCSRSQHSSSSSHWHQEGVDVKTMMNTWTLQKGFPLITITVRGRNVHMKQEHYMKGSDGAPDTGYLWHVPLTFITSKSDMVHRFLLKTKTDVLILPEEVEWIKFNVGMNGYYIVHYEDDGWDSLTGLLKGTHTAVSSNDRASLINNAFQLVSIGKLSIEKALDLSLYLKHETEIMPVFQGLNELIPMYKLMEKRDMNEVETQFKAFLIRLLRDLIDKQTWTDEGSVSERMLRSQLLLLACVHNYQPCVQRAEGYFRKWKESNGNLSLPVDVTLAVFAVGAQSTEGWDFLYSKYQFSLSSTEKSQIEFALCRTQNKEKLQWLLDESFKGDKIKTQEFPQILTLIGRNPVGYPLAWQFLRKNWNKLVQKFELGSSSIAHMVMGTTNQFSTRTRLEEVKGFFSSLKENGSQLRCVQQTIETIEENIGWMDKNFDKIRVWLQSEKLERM

Activity change, negative = inhibition, inactive:
COc1ccc(CCC(=O)NC2CCCc3ccccc32)cc1OC (stereo not drawn) -13.1%
COc1ccccc1-c1cccc(-c2nc(C(=O)Nc3nccs3)cc3c2[C@@H](CCO)N(C(=O)CC2CC2)C3)c1 -7.7%
O=S(=O)(Nc1cccc(-c2cn3c(n2)SCC3)c1)c1ccccc1 -4.83%
COc1ccccc1CN1CC[C@@H]2[C@H](CO)Nc3ccc(-c4cccc(C(=O)N(C)C)c4)cc3[C@@H]21 41.8% [at 10 µM]
CCOc1ccccc1OCCCC(=O)Nc1ccc(S(=O)(=O)Nc2cc(C)nc(C)n2)cc1 9.91%
O=C(Nc1ccc(C(F)(F)F)cc1)N1[C@@H]2CNC[C@H]1C2c1ccc(-c2ccncc2)cc1 (stereo partly drawn) 42.7%
Cc1ccc(Cl)cc1NC(=O)CCC(=O)O 17%
C[C@H]1CN([C@@H](C)CO)C(=O)c2cc(-c3ccc(F)cc3)cnc2O[C@H]1CN(C)CC1CCCCC1 36.7%
C[C@H]1CCCCO[C@H](CN(C)C)[C@@H](C)CN([C@@H](C)CO)C(=O)c2cc(NS(=O)(=O)c3ccc(Cl)cc3)ccc2O1 9.96%
CCCCCCc1c(C)c2ccc(OCC(=O)N[C@@H](Cc3ccccc3)C(=O)O)cc2oc1=O -9.93%
COCC(=O)N1CCC2(CC1)CN(Cc1ccccc1F)[C@H](CO)c1[nH]c3cc(OC)ccc3c12 21.8%
Cc1ccc(NC(=O)C2CCN(C(=O)c3cccs3)CC2)c(C)c1 -4.73%
O=C(O)c1cccc(NC(=O)c2ccccc2NC(=O)c2cccc([N+](=O)[O-])c2)c1 110% [at 5.6 µM]
O=C(O)c1ccc(N2N=C(c3ccccc3)CC2c2ccccc2)cc1 (stereo not drawn) -7.44% [at 2.6 µM]
COc1ccc(CN(C)C[C@@H]2OCCCC[C@H](C)Oc3ccc(NS(=O)(=O)c4cccs4)cc3C(=O)N([C@@H](C)CO)C[C@H]2C)cc1 44.6%
CCc1cccc(C)c1NC(=O)c1cc(=O)[nH]c2ccc(S(=O)(=O)N3CCOCC3)cc12 2.94%
Cc1ccc(S(=O)(=O)c2cc3ccc(O)cc3oc2=O)cc1C 315% [at 5.6 µM]
C[C@@H]1CN([C@H](C)CO)C(=O)c2cc(NS(=O)(=O)c3ccc(Cl)cc3)ccc2O[C@@H](C)CCCCO[C@@H]1CN(C)C 3.13%
O=C(C[C@@H]1C=C[C@H](NC(=O)Nc2cccc(F)c2)[C@H](CO)O1)NCC1CCCCC1 59.7% [at 12 µM]
CCn1c(SCC(=O)NC2CCCCC2)nc2ccccc2c1=O -8.12%
COc1ccc(NC(=O)Nc2cccc3c2O[C@H](CN(C)Cc2ccc(C(=O)O)cc2)[C@H](C)CN([C@H](C)CO)C3=O)cc1 49.6%
COCCN(C(=O)COC(=O)CNC(=O)c1cccs1)c1c(N)n(Cc2ccccc2)c(=O)[nH]c1=O -3.47%
Cc1ccc(C)c(NC(=O)C2CC(O)CN2C(=O)Oc2ccccc2)c1 (stereo not drawn) -1.41%
Cc1cc(Br)ccc1NC(=O)CN(C)C(=O)Cn1c(=O)cnc2ccccc21 -2.06%
CCn1cc(CN2CCCC(C(=O)Nc3ccc(-c4nc5ccccc5[nH]4)cc3)C2)c(C)n1 (stereo not drawn) 82.3%
CCOC(=O)c1[nH]c2ccc(Br)cc2c1NC(=O)CCN1CCOCC1 13.7%
O=C(O)[C@@H]1[C@@H](CO)[C@@H]2Cn3c(ccc(/C=C/c4ccccc4)c3=O)[C@@H]2N1Cc1ccc2c(c1)OCO2 3.6%
CN(c1ccccc1)S(=O)(=O)c1cc(C(=O)OCC(=O)N2CCN(C(=O)c3ccco3)CC2)ccc1Cl -3.85%
O=S(=O)(O)c1ccc(N2N=C(c3ccccc3)CC2c2ccccc2)cc1 (stereo not drawn) 162%
COc1ccc(C(=O)O)cc1S(=O)(=O)Nc1cc(C(F)(F)F)ccc1N1CCCCC1 239% [at 2.6 µM]
Cc1noc(C)c1NC(=O)N(C)C[C@@H]1Oc2c(NC(=O)Nc3ccc(F)cc3)cccc2C(=O)N([C@@H](C)CO)C[C@@H]1C 51.5%
CCN(CC)CCCN=C1N[C@@H](c2ccccc2)C(C(=O)OC)=C(C)N1CC -11.5%
CNC[C@H]1Oc2c(NC(=O)Nc3ccc(F)cc3)cccc2C(=O)N([C@@H](C)CO)C[C@@H]1C 40%
C[C@H](CO)N1C[C@H](C)[C@H](CN(C)C)OCCCC[C@H](C)Oc2ccc(NS(=O)(=O)c3ccc(Cl)cc3)cc2C1=O 32.6%
COc1ccc(C(=O)NCc2nnc(SCC(=O)NC3CCCCC3)n2C)cc1 -3.46%
CCN(CC)CCNC(=O)c1ccc(NC(=O)c2ccc(-n3cncn3)c([N+](=O)[O-])c2)cc1 -9.89%
C/C=C/c1ccc([C@H]2[C@@H](CO)N(CC3CCOCC3)C23CN(S(=O)(=O)CC)C3)cc1 31.9%
C[C@@H]1CCCCO[C@H](CN(C)Cc2ccc(C(=O)O)cc2)[C@H](C)CN([C@@H](C)CO)C(=O)c2cc(NC(=O)Nc3ccc(C(F)(F)F)cc3)ccc2O1 216% [at 5.6 µM]
